Laboratory results from PubChem BioAssay (NCATS).
Inconclusive results are not listed. Activity calls are given as the source filed them. Unless noted, calls come from the whole dose curve; as a rule, active = well fitted curve in the direction sought with a large enough effect; inconclusive = small, poorly fitted or top-dose-only effect, or another doubt; inactive = no such curve, though single readings can be large; an effect the other way counts as inactive or inconclusive.

Tests used:
[1] = Cytometric Cell-Based qHTS for Inhibitors of the mTORC1 Signaling Pathway in MEF (Tsc2-/-, p53-/-) Cells (AID 2660);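 note: percent of cells above a phospho-rpS6 to PI ratio cutoff in each well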
In short: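 Tsc2-/-, p53-/- MEFs (empty vector) exposed to compound 24 h at 37 C, fixed, stained with Alexa-488 anti-phospho-rpS6 Ser235/236 and propidium iodide. Acumen laser scanning; phospho-S6/PI ratio thresholded against 7.5 nM rapamycin, reported as % positive cells.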

[2] = High Content Imaging Cell-Based qHTS for Inhibitors of the mTORC1 Signaling Pathway in MEF (Tsc2-/-, p53-/-) Cells (AID 2666); settings: at 38.3 µM (top of the series);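 note: percent of cells scored positive for phospho-rpS6 Ser235/236 immunostaining by imaging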
In short: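 Phospho-rpS6 (Ser235/236) immunofluorescence, normalized and scored as % positive cells using rapamycin and DMSO controls, was read in empty-vector Tsc2-/-, p53-/- MEFs after 24 h compound exposure at 37 C; propidium iodide counted cells.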

[3] = High Content Imaging Cell-Based qHTS for Inhibitors of the mTORC1 Signaling Pathway in MEF Cells (AID 2667);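 note: Tsc2-/- p53-/- MEFs stably re-expressing wild-type Tsc2 exposed 24 h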
In short: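 WT MEFs (Tsc2-/-, p53-/- re-expressing Tsc2), in DMEM + 10% FBS, were treated with compound for 24 h at 37 C. Cells were then fixed and stained for phospho-rpS6 Ser235/236 with propidium iodide as cell count. Values are % positive cells, with thresholds set against rapamycin-treated cells.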

[4] = Cytometry Cell-Based qHTS for Inhibitors of the mTORC1 Signaling Pathway in MEF cells (AID 2668);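 note: Tsc2-/- p53-/- mouse embryonic fibroblasts stably re-expressing wild-type Tsc2; percent cells positive for phospho-rpS6 Ser235/236 relative to propidium iodide stain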
In short: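 Tsc2-/-, p53-/- MEFs re-expressing WT Tsc2; cpd 24 hrs, 37 degree Celsius; PFA fix, Alexa-488 p-rpS6 (Ser235/236) Ab 2 hrs RT, PI counterstain; Acumen 488nm scan; p-S6/PI ratio → % positive cells; PI count = viability.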

[5] = target: Ubiquitin carboxyl-terminal hydrolase 2 (Homo sapiens) (UniProt O75604); assay: qHTS Validation Assay for Inhibitors of Ubiquitin-specific Protease USP2a Using CHOP2 as the Reporter (AID 463106)
Ubiquitin carboxyl-terminal hydrolase 2 (Homo sapiens), sequence (O75604 whole entry, looked up): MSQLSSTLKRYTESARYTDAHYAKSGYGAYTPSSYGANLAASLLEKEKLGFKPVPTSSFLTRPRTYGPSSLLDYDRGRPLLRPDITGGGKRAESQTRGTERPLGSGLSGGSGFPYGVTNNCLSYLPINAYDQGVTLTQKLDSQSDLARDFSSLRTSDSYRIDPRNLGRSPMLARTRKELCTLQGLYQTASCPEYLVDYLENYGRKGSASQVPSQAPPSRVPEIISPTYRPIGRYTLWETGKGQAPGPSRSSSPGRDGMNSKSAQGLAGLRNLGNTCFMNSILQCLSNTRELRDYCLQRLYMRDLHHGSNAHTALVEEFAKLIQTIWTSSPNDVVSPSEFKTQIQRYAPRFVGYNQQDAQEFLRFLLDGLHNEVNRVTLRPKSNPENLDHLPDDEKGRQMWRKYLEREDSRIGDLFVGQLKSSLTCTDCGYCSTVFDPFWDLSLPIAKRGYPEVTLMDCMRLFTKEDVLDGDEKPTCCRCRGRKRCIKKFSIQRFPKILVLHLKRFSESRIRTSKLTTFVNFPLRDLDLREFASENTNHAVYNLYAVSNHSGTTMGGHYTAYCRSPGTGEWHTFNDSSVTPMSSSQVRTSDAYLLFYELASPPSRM
In short: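 USP2 core (10 nM final) was preincubated with compound 30 min at RT in pH 8.0 Tris/CaCl2/beta-ME/CHAPS buffer. Ub-CHOP2 and reporter substrate (25 nM final each) were then added, with fluorescence (Ex 485/Em 531) read after 60 min. Data were normalized to NEM full inhibition and fitted to concentration-response curves.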

[6] = target: Tumor susceptibility gene 101 protein (Homo sapiens) (UniProt Q99816); assay: qHTS Validation Assay for Iinhibitors of HIV-1 Budding by Blocking the Interaction of PTAP/TSG101 (AID 485342; calls by dose curve)
In short: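 Binding of a FITC-tagged PTAP-motif peptide (50 nM) to the Tsg101 binding domain (10 uM) is monitored by fluorescence polarization. Compounds are pin-delivered before peptide addition, and incubation runs 20 min at room temperature.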

[7] = qHTS Validation Assay to Find Inhibitors of Chronic Active B-Cell Receptor Signaling (AID 485345; active = well fitted curve in the direction sought with a large enough effect in the main read-out, with a control signal flat, not every such curve was filed as active)
In short: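 TMD8 ABC-DLBCL cells stably carrying doxycycline-inducible IkappaBalpha–green luciferase fusion plus unfused red luciferase; compounds 46 uM to 3 nM, 4 h at 37C with doxycycline. Corrected green/red luminescence ratio normalized to 10 uM MG-132 and basal cell wells; curves fitted.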

[8] = target: Beta-2 adrenergic receptor (Homo sapiens) (UniProt P07550); assay: qHTS validation assay of beta-arrestin-biased ligands of beta2-adrenergic receptor (AID 485366)
In short: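 Tango cells expressing recombinant beta2-AR and beta-arrestin with tTA-driven luciferase, in DMEM with 1% FBS. Compounds were titrated up to 46 microM for 18 hr at 37 degrees C. Luminescence was read 15 min after substrate; curves were fitted and class-assigned.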

[9] = target: Thioredoxin reductase 1, cytoplasmic (Rattus norvegicus) (UniProt O89049); assay: qHTS Assay for Substrates of Mammalian Selenoprotein Thioredoxin Reductase 1 (TrxR1) (AID 488772);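 note: NADPH fluorescence in the first read after selenite addition and not the 8 min delta; a drop in NADPH fluorescence below the no-compound background marks a TrxR1 substrate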
Thioredoxin reductase 1, cytoplasmic (Rattus norvegicus), sequence (O89049 whole entry, looked up): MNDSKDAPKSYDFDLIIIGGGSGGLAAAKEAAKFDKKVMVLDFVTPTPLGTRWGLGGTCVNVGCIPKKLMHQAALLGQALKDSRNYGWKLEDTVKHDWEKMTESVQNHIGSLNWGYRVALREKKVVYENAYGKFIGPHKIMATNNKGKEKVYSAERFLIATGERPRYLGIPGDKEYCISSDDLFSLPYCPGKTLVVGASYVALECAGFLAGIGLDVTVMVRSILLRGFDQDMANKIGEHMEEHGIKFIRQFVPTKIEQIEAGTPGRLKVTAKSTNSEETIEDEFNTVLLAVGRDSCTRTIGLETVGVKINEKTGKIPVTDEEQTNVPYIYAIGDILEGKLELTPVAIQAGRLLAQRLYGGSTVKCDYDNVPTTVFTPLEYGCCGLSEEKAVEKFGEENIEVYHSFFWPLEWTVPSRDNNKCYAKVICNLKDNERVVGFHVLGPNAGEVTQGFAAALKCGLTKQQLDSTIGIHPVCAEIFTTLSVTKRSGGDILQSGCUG
In short: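 Quantitative HTS in Tris-HCl buffer at pH 7.5 with EDTA and Tween-20, using rat TrxR1, 400 uM NADPH and 400 uM selenite (final). A fall in initial NADPH fluorescence relative to background marked substrate behaviour.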

[10] = target: Thioredoxin reductase 1, cytoplasmic (Rattus norvegicus) (UniProt O89049); assay: qHTS Assay for Inhibitors of Mammalian Selenoprotein Thioredoxin Reductase 1 (TrxR1) (AID 488773); settings: Potency: inhibition; note: potency is the fitted concentration of half-maximal effect; nearly all actives have a fitted effect of over 40% in size
In short: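 Steps: enzyme (90 nM) plus NADPH (400 uM final), 5 min at ~22 deg C; compound added, 15 min; selenite (400 uM final) added; fluorescence followed for 8 min. Concentration-response curves derived from the normalized delta values.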

[11] = target: M-phase phosphoprotein 8 (Homo sapiens) (UniProt Q99549); assay: qHTS Validation Assay for Inhibitors for MPP8 Chromodomain Interactions with Methylated Histone Tails (AID 488949); note: potency is the fitted concentration of half-maximal effect; nearly all actives have a fitted effect of over 55% in size
In short: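 50 nM MPP8 + 50 nM b-H3K9me3 peptide, PBS pH 7.4/0.01% Tween-20, 30 min RT; + cpd 30 min RT; + AlphaScreen donor/Ni-chelate acceptor beads 10 ug/mL final, 30 min dark; luminescence read.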

[12] = target: Chromobox protein homolog 1 (Homo sapiens) (UniProt P83916); assay: qHTS Validation Assay for Inhibitors of HP1-beta Chromodomain Interactions with Methylated Histone Tails (AID 488953); note: potency is the fitted concentration of half-maximal effect; nearly all actives have a fitted effect of over 50% in size
Chromobox protein homolog 1 (Homo sapiens), sequence (P83916 whole entry, looked up): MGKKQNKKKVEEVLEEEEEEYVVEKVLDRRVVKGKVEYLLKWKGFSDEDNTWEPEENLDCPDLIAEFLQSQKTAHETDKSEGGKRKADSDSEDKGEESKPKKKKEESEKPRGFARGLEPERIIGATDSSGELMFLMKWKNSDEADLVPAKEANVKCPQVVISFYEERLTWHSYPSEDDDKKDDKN
In short: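 HP1-beta (50 nM) was preincubated 30 min at room temperature with biotinylated H3(1-18)K9me3 peptide (50 nM) in PBS pH 7.4, 0.01% Tween-20, then with compounds 30 min. AlphaScreen signal was read after streptavidin donor/nickel chelate acceptor beads (10 ug/mL final).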

[13] = target: D(1A) dopamine receptor (Homo sapiens) (UniProt P21728); assay: HTS Assay for Allosteric Agonists of the Human D1 Dopamine Receptor: Primary Screen for Agonists (AID 488981)
D(1A) dopamine receptor (Homo sapiens), sequence (P21728 whole entry, looked up): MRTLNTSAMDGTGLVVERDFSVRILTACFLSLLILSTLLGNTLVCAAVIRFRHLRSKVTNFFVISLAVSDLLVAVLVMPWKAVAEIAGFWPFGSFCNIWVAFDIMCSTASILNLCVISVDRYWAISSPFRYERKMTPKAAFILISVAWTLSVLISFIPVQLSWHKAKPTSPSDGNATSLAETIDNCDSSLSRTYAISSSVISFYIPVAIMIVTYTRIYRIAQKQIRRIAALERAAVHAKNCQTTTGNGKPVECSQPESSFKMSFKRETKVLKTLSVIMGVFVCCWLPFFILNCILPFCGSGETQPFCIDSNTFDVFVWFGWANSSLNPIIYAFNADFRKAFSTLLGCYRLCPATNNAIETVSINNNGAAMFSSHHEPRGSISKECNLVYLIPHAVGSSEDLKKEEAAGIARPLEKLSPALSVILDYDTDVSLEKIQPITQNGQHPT
In short: (§1)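 Tetracycline-induced HEK293 Trex D1 cells with forced coupling to calcium, loaded with no-wash calcium dye; kinetic fluorescence read 180 s after compound addition for agonism, then a further 180 s after an EC20 dopamine challenge for potentiation.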

[14] = target: D(1A) dopamine receptor (Homo sapiens) (UniProt P21728); assay: HTS Assay for Allosteric Agonists of the Human D1 Dopamine Receptor: Primary Screen for Potentiators (AID 488982)
In short: as §1

[15] = target: D(1A) dopamine receptor (Homo sapiens) (UniProt P21728); assay: HTS Assay for Allosteric Agonists of the Human D1 Dopamine Receptor: Primary Screen for Antagonists (AID 488983);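 note: calcium flux response to an EC80 dopamine challenge measured with no-wash dye; nearly all actives have a fitted effect of over 65% in size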
In short: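 Tetracycline-induced HEK293 T-REx cells expressing force-coupled D1 were plated overnight at 30 C, dye-loaded for calcium, and read kinetically. Compounds were pinned in, then an EC80 dopamine challenge followed after 180 s to reveal antagonism.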

[16] = Validation screen for small molecules that induce genotoxicity in human embryonic kidney (HEK293T) cells expressing luciferase-tagged ELG1 (AID 493106)
In short: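 HEK293T cells expressing luciferase-tagged ELG1 were exposed to compound or DMSO vehicle for 16 hr at 37 °C, 5% CO2. Genotoxic stress raises ELG1 levels, so increased luciferase signal after ONE-Glo addition and 30 min at room temperature marks hits.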

[17] = target: ATPase family AAA domain-containing protein 5 (Homo sapiens) (UniProt Q96QE3); assay: Validation screen for small molecules that inhibit ELG1-dependent DNA repair in human embryonic kidney (HEK293T) cells expressing luciferase-tagged ELG1 (AID 493107);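 note: cells co-treated with the DNA-damaging agent 5-fluorouridine alongside compound; inhibitors lower the ELG1-luciferase luminescence signal; nearly all actives have a fitted effect of over 70% in size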
ATPase family AAA domain-containing protein 5 (Homo sapiens), sequence (Q96QE3 whole entry, looked up, the tested form may be a part): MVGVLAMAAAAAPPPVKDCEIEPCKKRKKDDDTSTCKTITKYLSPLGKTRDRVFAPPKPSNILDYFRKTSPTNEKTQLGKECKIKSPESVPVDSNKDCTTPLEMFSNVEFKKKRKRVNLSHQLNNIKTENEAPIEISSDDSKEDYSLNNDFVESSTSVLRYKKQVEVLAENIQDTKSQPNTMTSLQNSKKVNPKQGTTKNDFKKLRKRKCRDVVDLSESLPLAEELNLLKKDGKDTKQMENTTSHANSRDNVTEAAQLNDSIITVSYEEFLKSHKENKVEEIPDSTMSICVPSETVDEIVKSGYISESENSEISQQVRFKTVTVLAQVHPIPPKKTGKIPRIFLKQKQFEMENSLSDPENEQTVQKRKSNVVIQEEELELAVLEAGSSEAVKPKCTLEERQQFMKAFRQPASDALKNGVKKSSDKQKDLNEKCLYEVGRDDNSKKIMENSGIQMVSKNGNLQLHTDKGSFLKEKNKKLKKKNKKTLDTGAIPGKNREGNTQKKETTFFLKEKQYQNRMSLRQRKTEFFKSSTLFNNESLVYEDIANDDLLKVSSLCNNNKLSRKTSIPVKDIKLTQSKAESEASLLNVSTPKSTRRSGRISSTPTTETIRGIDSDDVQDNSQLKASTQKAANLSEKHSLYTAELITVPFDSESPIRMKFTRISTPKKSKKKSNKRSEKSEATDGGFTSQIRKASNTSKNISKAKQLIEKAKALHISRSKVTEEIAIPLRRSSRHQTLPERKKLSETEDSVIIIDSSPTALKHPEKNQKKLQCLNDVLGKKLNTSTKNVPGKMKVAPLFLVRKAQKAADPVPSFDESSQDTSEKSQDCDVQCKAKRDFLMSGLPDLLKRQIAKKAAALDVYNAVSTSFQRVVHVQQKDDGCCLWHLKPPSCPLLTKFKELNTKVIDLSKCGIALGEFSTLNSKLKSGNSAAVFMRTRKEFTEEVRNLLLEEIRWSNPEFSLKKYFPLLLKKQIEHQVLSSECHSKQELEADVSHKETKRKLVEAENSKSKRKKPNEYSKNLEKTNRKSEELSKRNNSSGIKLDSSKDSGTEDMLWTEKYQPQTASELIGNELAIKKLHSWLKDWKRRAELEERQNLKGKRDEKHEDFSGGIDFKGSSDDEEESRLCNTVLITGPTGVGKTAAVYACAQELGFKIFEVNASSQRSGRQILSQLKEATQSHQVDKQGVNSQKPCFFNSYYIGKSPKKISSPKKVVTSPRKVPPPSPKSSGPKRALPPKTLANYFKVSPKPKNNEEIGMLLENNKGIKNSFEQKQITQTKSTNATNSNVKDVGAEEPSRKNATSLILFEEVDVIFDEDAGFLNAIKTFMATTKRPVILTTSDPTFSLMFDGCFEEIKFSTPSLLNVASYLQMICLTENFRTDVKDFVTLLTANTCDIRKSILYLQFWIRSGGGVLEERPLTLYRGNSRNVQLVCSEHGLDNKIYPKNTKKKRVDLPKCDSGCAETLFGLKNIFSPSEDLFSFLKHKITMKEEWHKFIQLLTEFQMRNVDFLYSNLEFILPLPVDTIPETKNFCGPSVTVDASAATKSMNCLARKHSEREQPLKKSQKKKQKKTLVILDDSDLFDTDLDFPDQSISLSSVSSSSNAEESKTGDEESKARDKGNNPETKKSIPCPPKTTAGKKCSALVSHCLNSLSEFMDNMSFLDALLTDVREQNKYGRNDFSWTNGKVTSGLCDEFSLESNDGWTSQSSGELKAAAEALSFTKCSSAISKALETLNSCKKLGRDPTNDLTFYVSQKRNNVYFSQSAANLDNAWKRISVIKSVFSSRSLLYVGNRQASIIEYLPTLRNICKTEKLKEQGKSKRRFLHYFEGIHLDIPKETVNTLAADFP
In short: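 HEK293T cells expressing luciferase-tagged ELG1 were co-treated with 5-fluorouridine and compound or DMSO for 16 hr at 37 °C, 5% CO2. Luciferase activity was then read with ONE-Glo after 30 min at room temperature; suppressed signal indicates blocked ELG1 function.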

[18] = target: phosphoglycerate mutase (Leishmania major) (UniProt Q4Q090); assay: qHTS Validation Assay to Find Inhibitors of Phosphoglycerate Mutase (AID 504548)
In short: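 Lm PGAM at 1.25 nM final with substrate in 100 mM TEA pH 7.6, 5 mM MgCl2, 0.01% Tween-20; 45 min at room temperature. Kinase-GloPlus added, 10 min, end-point luminescence read.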

[19] = target: Ubiquitin carboxyl-terminal hydrolase 1 (Homo sapiens) (UniProt O94782); assay: Inhibitors of USP1/UAF1: Pilot qHTS (AID 504865);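 note: rhodamine fluorescence freed from ubiquitin-rhodamine substrate followed over time; top concentration of the series differs between compounds; nearly all actives have a fitted effect of over 35% in size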
In short: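 In 50mM HEPES pH 7.8 containing 0.5mM EDTA, 1mM TCEP, 0.1 mg/ml BSA and 0.01% Tween-20, 1nM USP1/UAF1 is exposed to compound for 15 min, then Ub-Rho (150nM final) is added and fluorescence is read over time.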

[20] = NS1 protein of Zika virus - qHTS assay to identify small molecule inhibitors in human HEK 293 cells (AID 1347053); note: nearly all actives have a fitted effect of over 55% in size
In short: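 HEK 293 cells pretreated with compound for 1 h, then infected with ZIKV MR766 (MOI 0.5) for 24 h at 37 C. NS1 detected by TR-FRET with two anti-NS1 antibodies; normalized to uninfected (0%) and infected (100%) wells.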

[21] = target: T1, Tyrosine-protein phosphatase non-receptor type substrate 1 (Homo sapiens) + Leukocyte surface antigen CD47 (Homo sapiens) (UniProt P78324+Q08722); assay: CD47-SIRPalpha protein protein interaction - HTRF assay qHTS validation (AID 1347058; active = well fitted curve in the direction sought with a large enough effect in the signal ratio, not every such curve was filed as active; the % refers to the signal ratio;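 note: recombinant soluble extracellular CD47 with His tag and biotinylated SIRPalpha domains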)
T1 sequence (P78324 whole entry, looked up, the tested form may be a part): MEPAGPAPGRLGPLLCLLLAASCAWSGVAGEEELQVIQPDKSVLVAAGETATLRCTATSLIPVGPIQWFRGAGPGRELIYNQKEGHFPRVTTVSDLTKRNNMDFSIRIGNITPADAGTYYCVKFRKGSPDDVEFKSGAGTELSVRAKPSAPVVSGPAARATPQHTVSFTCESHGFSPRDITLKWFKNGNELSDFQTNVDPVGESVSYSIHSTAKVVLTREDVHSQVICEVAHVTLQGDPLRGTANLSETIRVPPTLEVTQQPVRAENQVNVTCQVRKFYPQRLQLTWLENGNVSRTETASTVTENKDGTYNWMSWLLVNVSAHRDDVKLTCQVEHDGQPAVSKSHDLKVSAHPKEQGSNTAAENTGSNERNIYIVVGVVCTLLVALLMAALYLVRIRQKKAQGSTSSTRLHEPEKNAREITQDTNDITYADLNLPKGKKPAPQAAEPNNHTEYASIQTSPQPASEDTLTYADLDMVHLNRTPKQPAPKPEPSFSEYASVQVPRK
T1 sequence (Q08722 whole entry, looked up, the tested form may be a part): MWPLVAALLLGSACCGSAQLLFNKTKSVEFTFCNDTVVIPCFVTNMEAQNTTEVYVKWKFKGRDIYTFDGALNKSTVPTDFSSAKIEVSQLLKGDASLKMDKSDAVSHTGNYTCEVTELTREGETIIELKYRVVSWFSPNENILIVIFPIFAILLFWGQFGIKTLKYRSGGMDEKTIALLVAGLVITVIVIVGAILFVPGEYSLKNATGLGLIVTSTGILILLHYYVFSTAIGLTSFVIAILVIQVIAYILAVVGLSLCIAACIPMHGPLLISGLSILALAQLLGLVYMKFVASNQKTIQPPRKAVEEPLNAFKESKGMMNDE
In short: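 TR-FRET read (Ch1/Ch2 ratio) of soluble extracellular CD47 and Avi-biotinylated SIRPalpha domains in PBS pH 7.4 with 0.05% IGEPAL; 7-point compound titration. Sequential 30 min room-temperature steps; non-biotinylated SIRPalpha as control inhibitor.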

[22] = target: T1, Tyrosine-protein phosphatase non-receptor type substrate 1 (Homo sapiens) + Leukocyte surface antigen CD47 (Homo sapiens); assay: CD47-SIRPalpha protein protein interaction - Alpha assay qHTS validation (AID 1347059);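 note: bead proximity luminescence from CD47 binding SIRPalpha after compound preincubation with SIRPalpha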
In short: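 Biotinylated Avi-tagged SIRPalpha (25 nM) preincubated 30 min with compound, then His-tagged CD47 (12.5 nM) added 30 min; AlphaScreen with Ni-NTA acceptor and streptavidin donor beads. PBS pH 7.4, 0.05% IGEPAL, room temperature; 7-point titrations.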

[23] = target: N-terminal Xaa-Pro-Lys N-methyltransferase 1 (Homo sapiens) (UniProt Q9BV86); assay: qHTS Assay for Inhibitors of N-terminal methyltransferase 1 (NTMT1): LOPAC validation of the NTMT1 SAHH-coupled ThioGlo3 Assay (AID 1347143);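 note: SAH from peptide methylation measured as thiol fluorescence via SAHH coupling and ThioGlo3; potency is the fitted concentration of half-maximal effect; nearly all actives have a fitted effect of over 70% in size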
N-terminal Xaa-Pro-Lys N-methyltransferase 1 (Homo sapiens), sequence (Q9BV86 whole entry, looked up): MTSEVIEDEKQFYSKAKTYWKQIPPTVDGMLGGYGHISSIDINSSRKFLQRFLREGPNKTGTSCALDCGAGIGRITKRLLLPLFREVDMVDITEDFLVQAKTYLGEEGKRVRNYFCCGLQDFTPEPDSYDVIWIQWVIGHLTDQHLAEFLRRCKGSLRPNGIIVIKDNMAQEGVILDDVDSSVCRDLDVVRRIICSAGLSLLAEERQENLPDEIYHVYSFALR
In short: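 Recombinant human NTMT1 (125nM) was pre-incubated 1 min at room temperature with compounds over a concentration range, then a mix of 100uM SAM, 10uM SAHH and 15uM ThioGlo3 (concentrations in added reagent) was added. ThioGlo3 fluorescence (ex 340/em 450nm) after 30 min was normalized to the initial reading.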

[24] = test system: Zika virus NS2B-NS3 protease (unlinked); assay: Optimization of GU AMC qHTS for Zika virus inhibitors: Unlinked NS2B-NS3 protease assay (AID 1347151); note: nearly all actives have a fitted effect of over 80% in size
In short: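 Unlinked protease (25 nM final); buffer 10 mM Tris-HCl pH 8.0 + 0.01% Tween 20; AMC substrate; 15 min RT, dark; Δfluorescence normalized to no-inhibitor/no-enzyme controls; 4-parameter Hill fit.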

[25] = qHTS to identify inhibitors of the type 1 interferon - major histocompatibility complex class I in skeletal muscle: primary screen against the NCATS LOPAC collection (AID 1347405);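 note: lytic HiBiT luminescence reporting HLA-B protein level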
In short: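 Immortalized human C25cl48 myoblasts with HiBiT knocked into endogenous HLA-B*08:01 were stimulated with 4.0 ng/ml IFN-beta and given compounds in a 7-point, 1:4.3 titration from 46 uM final; after 24 hrs, lytic HiBiT luminescence was read.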

[26] = qHTS for inhibitors of adenylyl cyclases using a fission yeast platform: a pilot screen against the NCATS LOPAC library (AID 1347410)
In short: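 Fission yeast qHTS: CHP2027 cells (AC9-GNAS-PDE4D2, fbp1-GFP), 5x10^6 cells/mL working density, EMM + His/Lys/Ura; LOPAC at up to 57 µM final; 18 h dark, 30C; GFP by laser cytometry. DPI positive control, DMSO vehicle.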

[27] = target: Calcium and integrin-binding protein 1 (Homo sapiens) (UniProt Q99828); assay: Validation qHTS for Identification of Calcium Integrin Binding protein 1 (CIB1) Competitor (AID 1508618)
Calcium and integrin-binding protein 1 (Homo sapiens), sequence (Q99828 whole entry, looked up): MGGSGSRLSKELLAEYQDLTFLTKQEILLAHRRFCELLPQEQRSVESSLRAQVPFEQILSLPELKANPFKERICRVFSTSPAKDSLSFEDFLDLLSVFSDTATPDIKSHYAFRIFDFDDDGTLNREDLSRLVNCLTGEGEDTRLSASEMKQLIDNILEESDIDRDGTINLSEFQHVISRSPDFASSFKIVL
In short: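 Fluorescence polarization with 1 uM CIB1-GST and 100 nM FITC-alphaIIb peptide in HEPES pH 7.4, NaCl, 5 mM CaCl2, Tween20. Compounds at up to 114 uM final, preincubated with protein 15 min; read after 15 min more at RT.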

[28] = target: Glutathione peroxidase 1 (Homo sapiens) (UniProt P07203); assay: Primary qHTS Assay for Inhibitors of Recombinant Selenoprotein Glutathione Peroxidase 1 (GPX1) (AID 1845191); note: nearly all actives have a fitted effect of over 65% in size
In short: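 GR-coupled assay: compounds preincubated 30 min at room temperature with GPX1, then reaction started with CHP; final 10 nM GPX1, 1 mM GSH, 0.5 mM CHP, 0.5 mM NADPH, 100 nM GR, 0.01% BSA, pH 7.5 Tris buffer. NADPH fluorescence (340/450 nm) read at 0 and 15 min.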

[29] = target: Phospholipid hydroperoxide glutathione peroxidase GPX4 (Homo sapiens) (UniProt P36969); assay: Primary qHTS Assay for Inhibitors of Recombinant Selenoprotein Glutathione Peroxidase 4 (GPX4) (AID 1845192); settings: outcome: dose series up to 50 µM unless noted; note: nearly all actives have a fitted effect of over 65% in size
In short: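 GR-coupled assay: recombinant GPX4 preincubated 30 min with compound at room temperature; final 200 nM GPX4, 1 mM GSH, 0.5 mM cumene hydroperoxide, 0.5 mM NADPH, 100 nM GR, 0.01% BSA, pH 7.5 Tris. NADPH fluorescence (340/450 nm) read at 0 and 15 min.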

Measured: Potency

N.N.O=C(O)C1(C(=O)O)CCC1.[Pt+2]
active: [10] 0.267 µM | [11] 3.77 µM | [12] 20 µM | [23] 12.6 µM
inactive: all other assays above
